Test in all cases: DAPPL (digital affinity profiling via proximity ligation, sequencing); 10 mM Tris-HCl pH 7.5, 50 mM NaCl, 1 mM DTT, 4% glycerol, room temperature, 30 min; GST-TFs on glutathione beads, 16-mer random dsDNA library, 0.1% formaldehyde crosslink after washing; high values mean tight binding
For one assay, the target named is T1, FEV (Homo sapiens, UniProt Q99581 1-238).
T1 sequence: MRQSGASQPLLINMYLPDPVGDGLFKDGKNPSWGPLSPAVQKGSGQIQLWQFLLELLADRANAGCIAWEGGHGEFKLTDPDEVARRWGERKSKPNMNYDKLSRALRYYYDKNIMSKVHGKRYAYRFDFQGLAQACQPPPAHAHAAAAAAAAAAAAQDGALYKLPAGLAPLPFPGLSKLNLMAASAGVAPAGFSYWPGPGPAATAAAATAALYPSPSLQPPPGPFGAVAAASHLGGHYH
To be noted: protein: recombinant; tags: N-terminal GST; dsDNA, one strand shown. In short, it runs like this: (§1)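 In yeast, human transcription factors were expressed with a GST fusion, then pulled down on glutathione beads and given DNA barcodes. Pooled with a tag-only sample, they were exposed to 200 nmole of a 16-mer random double-stranded DNA library (Tris/NaCl/DTT/glycerol buffer, room temperature, 30 min), washed, crosslinked with 0.1% formaldehyde, proximity-ligated using BsaI/T4 ligase for 1 h at 37 °C, PCR-amplified and read on an Illumina NextSeq500. Each hexamer's frequency of reads for a factor, divided by the matching frequency for the tag-only sample, gives the binding signal.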

Another assay deals with ETV5 (Homo sapiens, UniProt P41161 1-510). The settings on record: protein: recombinant; tags: N-terminal GST; dsDNA, one strand shown. An outline of the steps:
as §1

In a further assay the target is HSF1 (Homo sapiens, UniProt Q00613 1-529). The settings on record: protein: recombinant; tags: N-terminal GST; chain copies: 3; dsDNA, one strand shown. In short, it runs like this:
as §1

In the next assay the target is T2, SPIC (Homo sapiens, UniProt Q8N5J4 1-248).
T2 sequence: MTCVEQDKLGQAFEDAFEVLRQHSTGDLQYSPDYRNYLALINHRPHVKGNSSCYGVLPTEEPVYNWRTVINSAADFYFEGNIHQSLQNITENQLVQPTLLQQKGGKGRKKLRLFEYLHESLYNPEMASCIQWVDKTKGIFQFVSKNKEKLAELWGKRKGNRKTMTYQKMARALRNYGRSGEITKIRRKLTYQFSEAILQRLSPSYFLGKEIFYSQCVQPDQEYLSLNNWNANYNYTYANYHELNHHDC
The settings on record: protein: recombinant; tags: N-terminal GST; dsDNA, one strand shown. In short, it runs like this:
as §1

A further assay deals with ELF4 (Homo sapiens, UniProt Q99607 1-663). To be noted: protein: recombinant; tags: N-terminal GST; dsDNA, one strand shown. In short, it runs like this:
as §1

For a further assay, the target named is T3, ELK4 (Homo sapiens, UniProt P28324-2 1-405).
T3 sequence: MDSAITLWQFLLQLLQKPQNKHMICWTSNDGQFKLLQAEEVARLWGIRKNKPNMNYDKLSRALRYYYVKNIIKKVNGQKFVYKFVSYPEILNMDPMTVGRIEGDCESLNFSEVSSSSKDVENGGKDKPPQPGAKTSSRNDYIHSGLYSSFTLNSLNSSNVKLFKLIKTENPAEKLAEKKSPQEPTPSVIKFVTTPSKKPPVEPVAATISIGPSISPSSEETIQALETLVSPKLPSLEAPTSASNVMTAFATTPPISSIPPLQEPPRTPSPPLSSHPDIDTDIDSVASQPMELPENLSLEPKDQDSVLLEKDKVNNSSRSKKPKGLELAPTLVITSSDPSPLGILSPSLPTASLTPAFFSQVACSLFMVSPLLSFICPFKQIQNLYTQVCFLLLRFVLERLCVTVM
To be noted: protein: recombinant; tags: N-terminal GST; dsDNA, one strand shown. In short, it runs like this: as §1

The target of a further assay is T4, ETV2 (Homo sapiens, UniProt O00321 1-342).
T4 sequence: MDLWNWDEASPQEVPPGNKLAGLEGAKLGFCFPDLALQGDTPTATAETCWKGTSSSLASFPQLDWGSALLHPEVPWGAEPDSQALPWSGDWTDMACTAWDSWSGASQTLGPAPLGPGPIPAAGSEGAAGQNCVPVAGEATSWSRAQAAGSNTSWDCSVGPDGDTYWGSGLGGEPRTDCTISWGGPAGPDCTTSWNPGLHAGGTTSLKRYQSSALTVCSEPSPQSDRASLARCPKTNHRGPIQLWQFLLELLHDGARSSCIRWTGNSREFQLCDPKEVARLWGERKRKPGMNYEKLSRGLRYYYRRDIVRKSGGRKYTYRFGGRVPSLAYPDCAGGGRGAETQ
The settings on record: protein: recombinant; tags: N-terminal GST; dsDNA, one strand shown. In short, it runs like this: as §1

A further assay addresses T5, ELF3 (Homo sapiens, UniProt P78545 1-371).
T5 sequence: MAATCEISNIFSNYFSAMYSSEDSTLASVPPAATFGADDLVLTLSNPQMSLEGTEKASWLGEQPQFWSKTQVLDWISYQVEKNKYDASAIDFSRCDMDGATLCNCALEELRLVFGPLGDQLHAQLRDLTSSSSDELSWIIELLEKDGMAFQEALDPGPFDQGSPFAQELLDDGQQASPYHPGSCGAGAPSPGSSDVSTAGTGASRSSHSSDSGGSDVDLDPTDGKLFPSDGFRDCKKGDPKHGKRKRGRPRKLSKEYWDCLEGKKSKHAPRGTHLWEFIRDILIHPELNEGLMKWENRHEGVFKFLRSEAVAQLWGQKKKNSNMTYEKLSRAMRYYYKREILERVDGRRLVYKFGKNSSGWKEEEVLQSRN
To be noted: protein: recombinant; tags: N-terminal GST; dsDNA, one strand shown. In short, it runs like this: as §1

A further assay addresses CRX (Homo sapiens, UniProt O43186 1-299). To be noted: protein: recombinant; tags: N-terminal GST; dsDNA, one strand shown. An outline of the steps:
as §1

For another assay, the target named is ETV1 (Homo sapiens, UniProt P50549 1-477). The settings on record: protein: recombinant; tags: N-terminal GST; dsDNA, one strand shown. An outline of the steps: as §1
ETV1, sequence (P50549 whole entry): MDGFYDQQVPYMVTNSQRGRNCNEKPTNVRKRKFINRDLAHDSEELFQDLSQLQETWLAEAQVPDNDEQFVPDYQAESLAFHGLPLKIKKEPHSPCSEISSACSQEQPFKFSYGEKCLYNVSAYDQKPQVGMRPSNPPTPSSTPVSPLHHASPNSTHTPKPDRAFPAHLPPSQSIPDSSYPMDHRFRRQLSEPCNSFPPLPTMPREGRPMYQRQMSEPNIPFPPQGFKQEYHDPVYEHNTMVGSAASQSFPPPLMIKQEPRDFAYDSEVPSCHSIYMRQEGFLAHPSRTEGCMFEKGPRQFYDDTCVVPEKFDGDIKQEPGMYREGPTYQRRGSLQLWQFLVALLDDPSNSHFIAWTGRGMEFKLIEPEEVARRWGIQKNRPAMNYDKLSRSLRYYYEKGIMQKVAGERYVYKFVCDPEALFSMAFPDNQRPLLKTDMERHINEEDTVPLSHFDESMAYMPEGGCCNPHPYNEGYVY
For the next assay, the target named is T6, ERF (Homo sapiens, UniProt P50548 1-548).
T6 sequence: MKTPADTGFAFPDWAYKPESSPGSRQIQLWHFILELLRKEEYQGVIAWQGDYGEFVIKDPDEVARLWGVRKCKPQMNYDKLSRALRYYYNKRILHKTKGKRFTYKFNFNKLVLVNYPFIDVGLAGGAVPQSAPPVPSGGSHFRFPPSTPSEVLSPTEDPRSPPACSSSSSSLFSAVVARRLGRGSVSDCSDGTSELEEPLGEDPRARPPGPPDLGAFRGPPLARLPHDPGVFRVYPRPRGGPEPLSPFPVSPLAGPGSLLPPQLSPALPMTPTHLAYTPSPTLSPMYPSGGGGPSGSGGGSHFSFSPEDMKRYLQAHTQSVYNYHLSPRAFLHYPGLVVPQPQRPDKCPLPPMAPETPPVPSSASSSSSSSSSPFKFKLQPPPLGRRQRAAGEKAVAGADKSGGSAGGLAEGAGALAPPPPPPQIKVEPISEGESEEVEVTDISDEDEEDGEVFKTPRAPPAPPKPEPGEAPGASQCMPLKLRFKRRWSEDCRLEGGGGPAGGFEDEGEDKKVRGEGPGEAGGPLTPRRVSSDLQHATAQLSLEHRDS
The settings on record: protein: recombinant; tags: N-terminal GST; dsDNA, one strand shown. In short, it runs like this: as §1

Another assay concerns the target T7, ETV3L (Homo sapiens, UniProt Q6ZN32 1-361).
T7 sequence: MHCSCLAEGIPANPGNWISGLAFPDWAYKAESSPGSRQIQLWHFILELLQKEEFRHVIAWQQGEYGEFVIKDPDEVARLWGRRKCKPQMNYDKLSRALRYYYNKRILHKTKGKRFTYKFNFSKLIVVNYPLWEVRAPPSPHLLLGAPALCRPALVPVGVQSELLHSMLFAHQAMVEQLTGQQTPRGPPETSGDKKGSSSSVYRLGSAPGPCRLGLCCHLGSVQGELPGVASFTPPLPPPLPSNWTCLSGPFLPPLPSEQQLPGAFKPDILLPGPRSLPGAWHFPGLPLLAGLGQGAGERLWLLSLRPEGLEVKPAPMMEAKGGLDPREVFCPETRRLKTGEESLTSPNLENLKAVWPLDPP
The settings on record: protein: recombinant; tags: N-terminal GST; dsDNA, one strand shown. An outline of the steps:
as §1

The target of a further assay is T8, ETS2 (Homo sapiens, UniProt P15036 1-469).
T8 sequence: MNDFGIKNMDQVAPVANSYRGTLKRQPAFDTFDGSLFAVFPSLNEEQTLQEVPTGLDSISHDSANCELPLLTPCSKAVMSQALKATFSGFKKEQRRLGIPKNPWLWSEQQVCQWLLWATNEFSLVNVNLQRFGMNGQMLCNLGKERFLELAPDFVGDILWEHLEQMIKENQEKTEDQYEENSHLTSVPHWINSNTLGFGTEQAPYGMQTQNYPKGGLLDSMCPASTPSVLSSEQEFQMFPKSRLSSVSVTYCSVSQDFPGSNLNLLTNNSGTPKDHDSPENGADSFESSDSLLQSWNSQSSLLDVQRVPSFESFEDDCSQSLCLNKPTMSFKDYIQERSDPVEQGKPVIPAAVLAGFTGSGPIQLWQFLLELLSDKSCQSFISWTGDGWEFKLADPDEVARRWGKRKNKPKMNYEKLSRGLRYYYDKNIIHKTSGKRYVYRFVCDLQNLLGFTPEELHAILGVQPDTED
To be noted: protein: recombinant; tags: N-terminal GST; dsDNA, one strand shown. An outline of the steps:
as §1

In another assay the target is T9, SPDEF (Homo sapiens, UniProt O95238 1-335).
T9 sequence: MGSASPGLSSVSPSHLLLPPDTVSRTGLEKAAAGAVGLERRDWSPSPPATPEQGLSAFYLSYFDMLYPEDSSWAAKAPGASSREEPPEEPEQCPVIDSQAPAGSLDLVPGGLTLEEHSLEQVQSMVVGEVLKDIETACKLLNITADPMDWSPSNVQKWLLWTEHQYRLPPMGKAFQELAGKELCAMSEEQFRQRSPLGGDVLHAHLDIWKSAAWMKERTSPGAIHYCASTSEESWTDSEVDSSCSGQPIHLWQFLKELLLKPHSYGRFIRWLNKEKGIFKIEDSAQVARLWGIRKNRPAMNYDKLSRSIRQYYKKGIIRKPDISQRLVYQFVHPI
To be noted: protein: recombinant; tags: N-terminal GST; dsDNA, one strand shown. In short, it runs like this: as §1

The target in the next assay is T10, ETV7 (Homo sapiens, UniProt Q9Y603 1-341).
T10 sequence: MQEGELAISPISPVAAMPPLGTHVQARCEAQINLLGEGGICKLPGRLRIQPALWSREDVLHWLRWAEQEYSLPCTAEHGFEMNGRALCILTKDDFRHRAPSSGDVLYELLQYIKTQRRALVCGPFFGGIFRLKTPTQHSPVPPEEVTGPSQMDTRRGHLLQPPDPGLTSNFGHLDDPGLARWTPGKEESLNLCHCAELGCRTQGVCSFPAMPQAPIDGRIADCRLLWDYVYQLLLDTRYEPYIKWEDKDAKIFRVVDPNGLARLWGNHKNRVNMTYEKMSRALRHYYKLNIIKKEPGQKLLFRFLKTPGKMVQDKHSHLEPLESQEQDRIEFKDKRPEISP
To be noted: protein: recombinant; tags: N-terminal GST; dsDNA, one strand shown. An outline of the steps:
as §1

The target of a further assay is T11, ELF5 (Homo sapiens, UniProt Q9UKW6-2 1-255).
T11 sequence: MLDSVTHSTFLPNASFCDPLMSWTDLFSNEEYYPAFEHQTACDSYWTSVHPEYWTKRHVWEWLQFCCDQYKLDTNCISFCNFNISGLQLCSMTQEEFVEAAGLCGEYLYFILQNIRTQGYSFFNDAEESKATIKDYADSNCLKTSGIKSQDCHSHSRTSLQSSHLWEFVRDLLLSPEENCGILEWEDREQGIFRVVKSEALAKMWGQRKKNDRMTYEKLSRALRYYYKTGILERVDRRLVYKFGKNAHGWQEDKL
To be noted: protein: recombinant; tags: N-terminal GST; dsDNA, one strand shown. In short, it runs like this: as §1

The next assay addresses T12, ETV3 (Homo sapiens, UniProt P41162-2 1-143).
T12 sequence: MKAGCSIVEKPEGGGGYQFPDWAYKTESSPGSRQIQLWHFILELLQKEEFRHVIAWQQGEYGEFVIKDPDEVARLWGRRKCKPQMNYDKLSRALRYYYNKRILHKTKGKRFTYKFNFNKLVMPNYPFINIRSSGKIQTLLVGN
To be noted: protein: recombinant; tags: N-terminal GST; dsDNA, one strand shown. An outline of the steps: as §1

For a further assay, the target named is ETV6 (Homo sapiens, UniProt P41212 1-452). To be noted: protein: recombinant; tags: N-terminal GST; dsDNA, one strand shown. An outline of the steps: as §1
ETV6, sequence (P41212 whole entry): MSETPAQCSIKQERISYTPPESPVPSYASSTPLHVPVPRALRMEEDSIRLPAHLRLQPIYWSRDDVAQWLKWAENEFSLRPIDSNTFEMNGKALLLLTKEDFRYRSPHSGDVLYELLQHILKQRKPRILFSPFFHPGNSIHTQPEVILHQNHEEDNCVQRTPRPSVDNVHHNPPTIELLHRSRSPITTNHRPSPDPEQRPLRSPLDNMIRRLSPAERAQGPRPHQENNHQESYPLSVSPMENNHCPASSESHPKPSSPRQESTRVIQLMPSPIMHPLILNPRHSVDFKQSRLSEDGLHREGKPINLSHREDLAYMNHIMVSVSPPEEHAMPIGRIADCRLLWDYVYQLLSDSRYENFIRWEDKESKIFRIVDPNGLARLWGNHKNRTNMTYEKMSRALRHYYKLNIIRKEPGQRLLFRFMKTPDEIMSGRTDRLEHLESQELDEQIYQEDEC

CRX, sequence (O43186 whole entry): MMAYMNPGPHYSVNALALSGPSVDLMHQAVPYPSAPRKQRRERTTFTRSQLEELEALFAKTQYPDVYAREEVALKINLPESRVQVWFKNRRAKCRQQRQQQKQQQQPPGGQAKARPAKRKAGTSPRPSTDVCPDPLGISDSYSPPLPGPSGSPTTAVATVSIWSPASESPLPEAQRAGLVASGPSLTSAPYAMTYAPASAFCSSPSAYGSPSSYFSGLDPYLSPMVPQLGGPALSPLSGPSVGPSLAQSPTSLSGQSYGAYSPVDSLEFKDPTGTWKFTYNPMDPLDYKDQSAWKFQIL
HSF1, sequence (Q00613 whole entry): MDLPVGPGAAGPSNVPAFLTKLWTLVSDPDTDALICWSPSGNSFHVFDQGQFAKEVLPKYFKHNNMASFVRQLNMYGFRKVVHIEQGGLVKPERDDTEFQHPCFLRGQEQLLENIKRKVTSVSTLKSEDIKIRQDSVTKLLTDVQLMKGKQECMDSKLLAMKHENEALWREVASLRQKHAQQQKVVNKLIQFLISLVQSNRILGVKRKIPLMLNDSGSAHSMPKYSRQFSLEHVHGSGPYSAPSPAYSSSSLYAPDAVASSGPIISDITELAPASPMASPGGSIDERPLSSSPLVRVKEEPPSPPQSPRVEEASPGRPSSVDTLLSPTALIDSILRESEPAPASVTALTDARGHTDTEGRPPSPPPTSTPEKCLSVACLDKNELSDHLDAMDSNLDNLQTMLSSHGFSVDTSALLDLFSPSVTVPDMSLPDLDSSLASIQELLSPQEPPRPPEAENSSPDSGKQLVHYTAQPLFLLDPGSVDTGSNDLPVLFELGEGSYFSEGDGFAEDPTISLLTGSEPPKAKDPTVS
ETV5, sequence (P41161 whole entry): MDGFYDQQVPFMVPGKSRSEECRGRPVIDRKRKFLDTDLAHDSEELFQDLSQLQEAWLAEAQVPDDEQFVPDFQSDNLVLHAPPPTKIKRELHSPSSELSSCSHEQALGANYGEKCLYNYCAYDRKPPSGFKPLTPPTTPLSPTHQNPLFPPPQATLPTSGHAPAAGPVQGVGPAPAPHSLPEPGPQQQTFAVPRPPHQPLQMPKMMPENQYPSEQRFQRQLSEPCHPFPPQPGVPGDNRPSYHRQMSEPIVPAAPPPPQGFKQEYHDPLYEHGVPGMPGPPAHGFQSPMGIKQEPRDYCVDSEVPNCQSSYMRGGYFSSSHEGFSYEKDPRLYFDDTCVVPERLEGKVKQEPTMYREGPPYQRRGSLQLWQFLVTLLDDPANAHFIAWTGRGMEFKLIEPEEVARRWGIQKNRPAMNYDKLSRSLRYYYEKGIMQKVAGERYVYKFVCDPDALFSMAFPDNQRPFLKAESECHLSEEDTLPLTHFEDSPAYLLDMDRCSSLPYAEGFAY
ELF4, sequence (Q99607 whole entry): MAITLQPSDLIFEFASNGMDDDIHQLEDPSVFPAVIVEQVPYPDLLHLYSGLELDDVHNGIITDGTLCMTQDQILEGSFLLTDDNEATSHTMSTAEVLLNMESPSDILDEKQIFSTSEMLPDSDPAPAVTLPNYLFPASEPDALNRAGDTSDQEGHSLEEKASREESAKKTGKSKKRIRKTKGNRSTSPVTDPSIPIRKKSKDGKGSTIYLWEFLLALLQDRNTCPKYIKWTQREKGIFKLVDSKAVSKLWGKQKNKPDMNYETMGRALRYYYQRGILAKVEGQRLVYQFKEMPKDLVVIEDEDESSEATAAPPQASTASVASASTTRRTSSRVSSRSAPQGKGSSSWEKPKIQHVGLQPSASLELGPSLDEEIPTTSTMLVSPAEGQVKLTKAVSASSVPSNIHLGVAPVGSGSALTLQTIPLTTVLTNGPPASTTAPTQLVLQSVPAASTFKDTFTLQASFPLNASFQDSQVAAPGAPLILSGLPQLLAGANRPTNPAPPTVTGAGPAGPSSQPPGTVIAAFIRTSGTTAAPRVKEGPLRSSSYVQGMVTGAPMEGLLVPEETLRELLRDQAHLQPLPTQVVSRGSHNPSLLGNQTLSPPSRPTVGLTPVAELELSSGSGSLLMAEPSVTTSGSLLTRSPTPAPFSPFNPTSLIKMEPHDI

For TCCGAT, the binding signal is 1.41 fold enrichment (6-mer frequency, TF over GST control) with FEV; 1.3 fold enrichment (6-mer frequency, TF over GST control) with ETV5; 1.42 fold enrichment (6-mer frequency, TF over GST control) with HSF1; 1.25 fold enrichment (6-mer frequency, TF over GST control) in the assay with SPIC; 1.22 fold enrichment (6-mer frequency, TF over GST control) in the assay with ELF4; 1.25 fold enrichment (6-mer frequency, TF over GST control) with ELK4. Further, the binding signal is 1.15 fold enrichment (6-mer frequency, TF over GST control) with ETV2; 1.23 fold enrichment (6-mer frequency, TF over GST control) in the assay with ELF3; 1.94 fold enrichment (6-mer frequency, TF over GST control) in the assay with CRX; 1.3 fold enrichment (6-mer frequency, TF over GST control) with ETV1; 1.25 fold enrichment (6-mer frequency, TF over GST control) with ERF; 1.22 fold enrichment (6-mer frequency, TF over GST control) with ETV3L. For the same sequence, the binding signal in the assay with ETS2 is 1.28 fold enrichment (6-mer frequency, TF over GST control); in the assay with SPDEF, 1.34 fold enrichment (6-mer frequency, TF over GST control); in the assay with ETV7, 1.27 fold enrichment (6-mer frequency, TF over GST control); in the assay with ELF5, 1.27 fold enrichment (6-mer frequency, TF over GST control); with ETV3 it was 1.35 fold enrichment (6-mer frequency, TF over GST control); with ETV6, 1.39 fold enrichment (6-mer frequency, TF over GST control).

For the origin of these results see PMC7862700, “An all-to-all approach to the identification of sequence-specific readers for epigenetic DNA modifications on cytosine”.
